From ChEMBL document CHEMBL4513160, “CO-ADD screening of MMV (CH) - Small Polar Library” come the findings set out here.

The campaign covered roughly 23,000 compounds. About 30 (0.1%) showed an effect of 50% or more. The sample as a whole holds a higher share of strong results than the screen did. Entries with a potency or affinity are not part of this list.

The test relates to Pseudomonas aeruginosa. The following applies: Concentration 300 ug.mL-1; ASSAY_TEST Inhibition of Bacterial Growth; detection method Absorption (OD600); MEDIA CAMHB; plate type 384well; NBS; CORNING #3640; time 18 hr.
With `CCc1ccc(C2CNCCO2)cc1` (stereo unspecified), the Inhibition (usually the drop in the measured response relative to a control, in per cent) turned out to be 46.05%.
